Rows were chosen to be rich in hits. Some 3.4% of all compounds tested hit in one or more screens of this group.
GPR151 activ: activators of human GPR151; Q8TDV0; AID 1508602; hit rate 1% among 650,000; PathHunter beta-arrestin GPR151 cells, luminescence; activation, % at 11.2 µM; in the data active = activation above about 4.9%;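 also: 0% = median of compound wells and 100% = cells with positive control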
Target sequence (Q8TDV0 whole entry, looked up): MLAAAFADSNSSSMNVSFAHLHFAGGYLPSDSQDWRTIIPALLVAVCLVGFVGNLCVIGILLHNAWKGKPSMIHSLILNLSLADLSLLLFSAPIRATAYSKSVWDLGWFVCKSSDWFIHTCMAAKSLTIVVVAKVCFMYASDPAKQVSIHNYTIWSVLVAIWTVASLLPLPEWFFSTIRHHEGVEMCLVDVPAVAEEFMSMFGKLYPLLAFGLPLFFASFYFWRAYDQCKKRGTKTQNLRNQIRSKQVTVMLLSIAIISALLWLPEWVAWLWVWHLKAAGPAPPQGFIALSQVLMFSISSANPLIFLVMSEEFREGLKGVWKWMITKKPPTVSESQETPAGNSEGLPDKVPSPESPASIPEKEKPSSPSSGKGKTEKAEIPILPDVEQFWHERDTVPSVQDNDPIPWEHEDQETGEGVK
TEAD-YAP block: TEAD-YAP interaction inhibition; HEK-TIYL cells, TEAD-Gal4/YAP UAS-luciferase luminescence; inhibition, % at 9.12 µM; hit rate 1.4% among 640,000; in the data active = inhibition above about 32%;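 also: 0% = median of test compound wells and 100% = reference inhibitor wells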
FBW7 activator: activators of human E3 ligase FBW7 | Q969H0 | hit rate 0.13% among 650,000 | AlphaScreen FBW7–phospho-cyclin E peptide binding, activator screen | AID 1259310 | normalized activity (activation), % at 26.1 µM; in the data active = normalized activity above about 1.9%;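 also: purified mutant Fbw7 with reduced substrate affinity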
MITF inh: inhibitors of human MITF | AlphaScreen MITF homodimerization, bead proximity signal | inhibition, % at 2.6 µM | hit rate 0.91% among 650,000 | AID 1259374; in the data active = inhibition above about 50%;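 also: 0% = vehicle wells with protein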
An asterisk follows results filed as active.

SMILES	GPR151 activ	TEAD-YAP block	FBW7 activator	MITF inh
CC1=CC(=O)C=C(C)C1=NOC(=O)c1ccc([N+](=O)[O-])cc1	-2	5	1	8
Cc1ccc(S(=O)(=O)Nc2ccccc2C(=O)Nc2nc(-c3ccc(Br)s3)cs2)cc1	1	53*	0	-5
O=C1NC(=Nc2ccc(O)cc2)S/C1=C/C=C/c1ccco1	1	38*	0	38
CCOc1ccccc1NC(=O)c1ccccc1NS(C)(=O)=O	0	10	0	-6
c1ccc2c(c1)CC/C2=N/Nc1ccc2ccccc2n1	-1	74*	0	12
O=c1c(-c2ccc3c(c2)OCCCO3)coc2cc(O)cc(O)c12	-1	66*	0	6
C=CCOC(=O)C1=C(C)NC(C)=C(C(=O)OCC=C)C1c1ccc(OC)cc1	1	1	0	-4
COc1ccc(CCNC(=O)c2cccc(Nc3cccnc3)n2)cc1	-2	4	0	-3
Oc1cccc(C(c2ccc3cccnc3c2O)N2CCCC2)c1 (centres undefined)	1	18	-1	39
Cc1c(Cc2ccc3c(c2)OCO3)sc(NC(=O)CCc2ccccc2)c1C(N)=O	2	56*	0	-12
COc1ccc(S(=O)(=O)CCC(=O)Nc2cc(F)ccc2F)cc1	0	3	0	5
COc1ccc(C2Nc3cc(C(F)(F)F)c(S(N)(=O)=O)cc3S(=O)(=O)N2)cc1 (centres undefined)	1	-7	0	15
Cc1ccc(N2C(N)=C(C#N)C(c3ccc4c(c3)OCO4)C3=C2CC(C)(C)CC3=O)cc1 (centres undefined)	-2	42*	0	-11
CCN1CCN(C(CC(C)C)c2nnnn2Cc2ccc(F)cc2)CC1 (centres undefined)	-1	53*	0	-5
Nc1ccc(S(=O)(=O)O)c2cccc(O)c12	0	12	-1	71*
Nc1ccc(OCc2ccc(COc3ccc(N)cc3)cc2)cc1	1	21	17*	-116
N/C(=N\NC(=O)c1cccnc1)c1cccnc1	-1	-12	0	-2
COC(=O)Cc1nc(NCc2ccccc2)c2c(C)c(C)sc2n1	1	67*	1	8
CCOc1ccccc1-c1nc2ccc(OC(C)=O)cc2c(=O)o1	0	-3	0	5
Cc1[nH]n(-c2ccccc2)c(=O)c1C(=O)c1cccc(F)c1	0	46*	-1	-9
O=C(Nc1ccc(S(=O)(=O)NCc2cccnc2)cc1)c1ccco1	0	14	2.1*	6
Cc1ccc(C#N)c(SCc2nnc(-c3ccc(Cl)cc3)o2)n1	0	68*	0	15
CC(C)OC(=O)c1c(-c2ccc(Br)cc2)csc1NC(=O)/C=C/C(=O)O	2	36*	0	2
COc1cc(C2C(C(N)=O)=C(C)Nc3ncnn32)cc(OC)c1OC (centres undefined)	1	6	0	-1
COc1ccc(N(Cc2ccccc2)C(=O)c2nc(S(C)(=O)=O)ncc2Cl)cc1	0	98*	0	6
SMILES	GPR151 activ	TEAD-YAP block	FBW7 activator	MITF inh
CCOc1ccc(/C=N/NC(=O)c2ccccc2C)cc1	-1	-21	0	15
COc1ccc(CCNc2cc(Nc3cnccn3)nc(N)n2)cc1	-1	35*	0	-6
CCc1ccc(C2C3=C(Nc4c2c(=O)[nH]c(=O)n4CCOC)c2ccccc2C3=O)cc1 (centres undefined)	-1	43*	0	-4
O=C(N/N=C/c1c[nH]c2ccccc12)c1cc(-c2ccncc2)nc2ccccc12	-2	35*	0	6
Nc1ncc(Cc2ccccc2)s1	1	4	0	-7
Nc1c(C(F)(F)F)cc(C(F)(F)F)cc1C(F)(F)F	-2	-4	0	-1
N#Cc1c(-c2ccc(Br)cc2)nc2n(c1=O)CCS2	4	6	0	-7
C[C@H]1NC(=O)[C@H]2CN(Cc3ccccc3Cl)CCN2C1=O	0	-6	0	12
CC(=O)NC(c1ccc2c(c1)OCO2)c1cc([N+](=O)[O-])c2cccnc2c1O (centres undefined)	0	-3	-1	68*
C=CCn1c(SCC(=O)Nc2cccc([N+](=O)[O-])c2)nnc1-c1ccccc1O	1	31	0	-8
CC(C)(C)c1ccc(-c2nc3ccccc3c(=O)o2)cc1	-5	53*	0	-10
Cc1nn(-c2ccccc2)c2c1C(c1ccccc1Cl)C(C#N)=C(N)O2 (centres undefined)	-2	-4	-1	18
Nc1cccc(-c2nc(NCCN3CCOCC3)c3ncn(-c4ccccc4)c3n2)c1	-3	58*	0	-3
O=C(CSc1ncc(-c2ccc(Cl)cc2)[nH]1)N1CCCCC1	0	-34	0	4
COCCCNC(=S)NNS(=O)(=O)c1ccc(OC)c(OC)c1	0	1	0	14
